# Results published in PubChem BioAssay (NCATS).
# Results filed as inconclusive are left out. Where a call stands in place of a potency, no number is given. Activity calls are given as the source filed them. Calls follow the shape of the dose curve; as a rule, active = well fitted curve in the direction sought with a large enough effect; inconclusive = small, poorly fitted or top-dose-only effect, or another doubt; inactive = no such curve, though single readings can be large; an effect the other way counts as inactive or inconclusive.
# Experiment: qHTS of pediatric cancer cell lines to identify multiple opportunities for drug repurposing: Primary screen for SK-N-MC cells (AID 1347093); also: potency is read from the fitted curve at half-maximal effect
# Conditions: SK-N-MC viability, CellTiter-Glo luminescence, 48 h; series mostly up to 46 µM
# Procedure, shortened: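 Metabolically active cells were quantified by ATP-dependent luminescence (CellTiter-Glo, 15 min at room temperature) following 48 h treatment. Cells had been plated at 500-1,000 per well and settled for 5 h beforehand.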
row,Structure (SMILES),Potency
1,Cc1cccc(C)c1NC(=O)CN1CCN(CCCC(c2ccc(F)cc2)c2ccc(F)cc2)CC1,inactive
2,CCCN1CCCC[C@H]1C(=O)Nc1c(C)cccc1C,inactive
3,C[C@]12CC[C@@H]3c4ccc(O)cc4CC[C@H]3[C@@H]1C[C@@H](O)[C@@H]2O,inactive
4,CCN(CC)C(=O)/C(C#N)=C/c1cc(O)c(O)c([N+](=O)[O-])c1,inactive
5,CCOc1ccc(NC(=O)CC(C)O)cc1 (stereo not given),inactive
6,COc1ccc(OC)c(C(O)CNC(=O)CN)c1 (stereo not given),inactive
7,Oc1ccc(O)cc1,26.6 µM (active)
8,Cc1cc(=O)n(-c2ccccc2)n1C,inactive

# Experiment: qHTS of pediatric cancer cell lines to identify multiple opportunities for drug repurposing: Primary screen for BT-37 cells (AID 1347094)
# Conditions: BT-37 viability, CellTiter-Glo luminescence, 48 h; series mostly up to 57.3 µM
# Procedure, shortened: (§1)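 Cells plated at 500-1,000/well in growth medium, compounds added after 5 h. MIPE tested at 11 points (from 0.78 nM), NPC at 8 points (from 0.59 nM). CellTiter-Glo luminescence after 48 h; concentration-response curves from primary screen.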
row,Structure (SMILES),Potency
1,Cc1cccc(C)c1NC(=O)CN1CCN(CCCC(c2ccc(F)cc2)c2ccc(F)cc2)CC1,inactive
2,CCCN1CCCC[C@H]1C(=O)Nc1c(C)cccc1C,inactive
3,C[C@]12CC[C@@H]3c4ccc(O)cc4CC[C@H]3[C@@H]1C[C@@H](O)[C@@H]2O,inactive
4,CCOc1ccc(NC(=O)CC(C)O)cc1 (stereo not given),inactive
5,COc1ccc(OC)c(C(O)CNC(=O)CN)c1 (stereo not given),inactive
6,Oc1ccc(O)cc1,inactive
7,Cc1cc(=O)n(-c2ccccc2)n1C,inactive

# Experiment: qHTS of pediatric cancer cell lines to identify multiple opportunities for drug repurposing: Primary screen for NB-EBc1 cells (AID 1347095); also: potency is read from the fitted curve at half-maximal effect
# Conditions: NB-EBc1 neuroblastoma viability, CellTiter-Glo luminescence, 48 h; series mostly up to 46 µM
# Procedure, shortened: as §1
row,Structure (SMILES),Potency
1,CCCN1CCCC[C@H]1C(=O)Nc1c(C)cccc1C,inactive
2,CCOc1ccc(NC(=O)CC(C)O)cc1 (stereo not given),inactive
3,COc1ccc(OC)c(C(O)CNC(=O)CN)c1 (stereo not given),inactive
4,Oc1ccc(O)cc1,6.68 µM (active)
5,Cc1cc(=O)n(-c2ccccc2)n1C,inactive
